Results reported in PubChem BioAssay (Tox21).
Records with an inconclusive call do not appear. The source made the active and inactive calls. Unless noted, calls come from the whole dose curve.

Tests used:
[1] = Nuclear factor erythroid 2-related factor 2/antioxidant responsive element (Nrf2/ARE) small molecule agonists: qHTS cell viability counter screen in human keratinocytes (AID 1919968; active = well fitted curve in the direction sought with a large enough effect in the repeat runs; an effect the other way counts as inactive or inconclusive; note: nearly all actives have a fitted effect of over 55% in size; note: potency is the fitted concentration of half-maximal effect)
Outline: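 Cells of the KeratinoSens line were plated at 1,500 per well and left for 5 h before compound transfer from DMSO stocks. After a 23 h incubation (37 C, 5% CO2), CellTiter-Fluor was added. Signal was taken as fluorescence intensity 1 h later.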

[2] = target: Gonadotropin-releasing hormone receptor (Homo sapiens) (UniProt P30968); test: Human gonadotropin-releasing hormone receptor (GnRHR) small molecule agonists, calcium flux assay in GnRHR-HEK293 cells (AID 1920063); note: nearly all actives have a fitted effect of over 35% in size
Sequence of Gonadotropin-releasing hormone receptor (Homo sapiens) (P30968 whole entry, looked up): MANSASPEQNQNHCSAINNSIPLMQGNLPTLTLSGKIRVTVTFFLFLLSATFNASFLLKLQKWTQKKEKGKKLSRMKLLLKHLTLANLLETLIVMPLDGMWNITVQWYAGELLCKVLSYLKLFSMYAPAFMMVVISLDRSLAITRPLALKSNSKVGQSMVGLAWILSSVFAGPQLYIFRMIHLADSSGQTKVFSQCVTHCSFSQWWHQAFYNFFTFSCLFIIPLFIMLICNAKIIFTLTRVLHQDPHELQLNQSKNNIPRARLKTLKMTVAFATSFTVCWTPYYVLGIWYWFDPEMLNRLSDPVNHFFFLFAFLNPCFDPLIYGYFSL
Outline: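 Compounds dissolved in DMSO are pin-transferred onto dye-loaded GnRHR-HEK293 cells, which were seeded 18 h before at 37 C/5% CO2. Calcium signal is read as fluorescence intensity at 1 s intervals for 3 min.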

[3] = target: KiSS-1 receptor (Homo sapiens) (UniProt Q969F8); test: Human kisspeptin (KISS1R) small molecule agonists, calcium flux assay in KISS1R-HEK293 cells (AID 1920064; active = well fitted curve in the direction sought with a large enough effect in the repeat runs; an effect the other way counts as inactive or inconclusive)
Sequence of KiSS-1 receptor (Homo sapiens) (Q969F8 whole entry, looked up): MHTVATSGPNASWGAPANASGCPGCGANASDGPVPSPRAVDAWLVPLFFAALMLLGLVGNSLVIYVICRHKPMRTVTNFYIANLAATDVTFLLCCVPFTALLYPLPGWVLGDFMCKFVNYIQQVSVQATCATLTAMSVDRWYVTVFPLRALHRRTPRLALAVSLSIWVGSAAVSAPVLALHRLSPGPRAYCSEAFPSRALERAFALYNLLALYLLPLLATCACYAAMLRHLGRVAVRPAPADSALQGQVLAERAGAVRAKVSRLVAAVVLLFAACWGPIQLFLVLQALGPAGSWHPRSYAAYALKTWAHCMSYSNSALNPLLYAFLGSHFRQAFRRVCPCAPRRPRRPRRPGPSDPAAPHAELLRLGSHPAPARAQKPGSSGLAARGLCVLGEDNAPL
Outline: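 Cell line: HEK293, stable human KISS1R. Dye loading 1 h at 37 C after 18 h culture. Read: kinetic fluorescence, 480/540 nm, 3 min at 1 s intervals.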

[4] = G protein-coupled receptor (GPCR) small molecule agonists, calcium flux assay: HEK293 wild type cell line counter screen (AID 1920065)
Outline: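 Tox21 10K compounds, 15 concentrations each in triplicate, pin-transferred in DMSO onto dye-loaded cells; kinetic read at 480/540 nm for 3 min, 1 s intervals.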

[5] = p53 small molecule agonists, cell-based qHTS assay with rat liver microsomes (AID 1963578)
Outline: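 Agonist mode in p53RE-bla reporter cells, with compounds co-incubated 16 h at 37 C alongside 0.5 mg/mL rat liver microsomes and 0.5 mg/mL NADPH (final), followed by a 2 h LiveBLAzer detection step.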

[6] = p53 small molecule agonists, cell-based qHTS assay: qHTS cell viability counter screen (AID 1963581); note: nearly all actives have a fitted effect of over 45% in size
Outline: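 ATP content measured by luminescence in HCT-116 p53RE-bla cells treated 16 h at 37 C, same wells as the reporter screen.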

[7] = p53 small molecule agonists, cell-based qHTS assay (AID 1963582; active = well fitted activation curve with a large enough effect in the signal ratio in the repeat runs, not every such curve was filed as active; the % refers to the signal ratio)
Outline: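 16 h compound exposure (37 C) of p53 response element–bla cells, preceded by 5 h recovery at 37 C/5% CO2; read-out via LiveBLAzer B/G FRET substrate, 2 h RT, fluorescence intensity.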

[8] = target: 5-hydroxytryptamine receptor 2A (Homo sapiens) (UniProt P28223); test: 5-hydroxytryptamine receptor 2A (HTR2A) small molecule agonists, cell-based qHTS assay (AID 1963587); note: nearly all actives have a fitted effect of over 30% in size
Sequence of 5-hydroxytryptamine receptor 2A (Homo sapiens) (P28223 whole entry, looked up): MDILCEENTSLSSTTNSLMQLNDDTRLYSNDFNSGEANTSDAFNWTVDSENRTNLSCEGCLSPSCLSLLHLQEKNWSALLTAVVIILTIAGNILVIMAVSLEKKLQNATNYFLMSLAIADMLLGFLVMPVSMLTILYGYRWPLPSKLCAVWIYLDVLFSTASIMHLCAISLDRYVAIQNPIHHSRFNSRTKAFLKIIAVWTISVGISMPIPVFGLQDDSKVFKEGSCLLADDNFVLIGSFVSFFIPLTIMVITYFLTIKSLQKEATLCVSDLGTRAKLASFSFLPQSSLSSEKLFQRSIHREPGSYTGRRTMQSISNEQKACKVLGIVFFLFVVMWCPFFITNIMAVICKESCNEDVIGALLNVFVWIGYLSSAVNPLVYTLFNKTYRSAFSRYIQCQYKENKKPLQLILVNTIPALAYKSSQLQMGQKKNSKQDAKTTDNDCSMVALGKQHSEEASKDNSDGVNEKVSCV
Outline: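 Kinetic calcium-flux fluorescence (2 min, 1 sec intervals) after compound addition in agonist mode. HTR2A-CHO cells were cultured 18 h, then dye-loaded 1 h at 37 C.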

[9] = target: Muscarinic acetylcholine receptor M1 (Homo sapiens) (UniProt P11229); test: Cholinergic receptor muscarinic 1 (CHRM1) small molecule antagonists, cell-based qHTS assay (AID 1963588); note: nearly all actives have a fitted effect of over 40% in size; note: potency is the fitted concentration of half-maximal effect
Sequence of Muscarinic acetylcholine receptor M1 (Homo sapiens) (P11229 whole entry, looked up): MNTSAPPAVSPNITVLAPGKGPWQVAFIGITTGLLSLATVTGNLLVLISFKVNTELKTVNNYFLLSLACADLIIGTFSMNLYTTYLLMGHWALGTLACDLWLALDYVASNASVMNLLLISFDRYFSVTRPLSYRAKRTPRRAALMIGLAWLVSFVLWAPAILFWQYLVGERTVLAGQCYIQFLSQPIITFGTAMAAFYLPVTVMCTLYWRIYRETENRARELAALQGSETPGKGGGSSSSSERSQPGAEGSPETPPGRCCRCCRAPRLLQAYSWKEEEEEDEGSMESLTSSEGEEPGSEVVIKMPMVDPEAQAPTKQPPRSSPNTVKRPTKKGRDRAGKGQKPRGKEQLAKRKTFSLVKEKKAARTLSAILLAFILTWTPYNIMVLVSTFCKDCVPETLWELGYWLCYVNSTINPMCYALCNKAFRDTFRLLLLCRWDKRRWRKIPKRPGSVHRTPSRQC
Outline: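 Compounds were tested at 15 concentrations in three independent runs. Dye-loaded CHRM1-CHO cells were exposed 5 min at room temperature before stimulation by acetylcholine added at 50nM. Intracellular calcium was read kinetically on FDSS for 3 min.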

[10] = target: Muscarinic acetylcholine receptor M1 (Homo sapiens) (UniProt P11229); test: Cholinergic receptor muscarinic 1 (CHRM1) small molecule agonists, cell-based qHTS assay (AID 1963589); note: nearly all actives have a fitted effect of over 35% in size
Outline: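 Homogeneous fluorescence calcium flux, agonist mode. Human M1-expressing CHO cells; compound dosed at 15 concentrations, three independent runs; signal sampled every 1 sec.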

[11] = cAMP Responsive Elements (CRE) small molecule agonists, cell-based qHTS assay (AID 1963590)
Outline: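 HEK 293T cells stably bearing CRE-bla were plated at 2,000 cells per well and rested 18 h. Compounds, positive controls or DMSO were added for 3 h at 37 C. LiveBLAzer B/G substrate was then loaded for 2 h at room temperature.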

[12] = cAMP Responsive Elements (CRE) small molecule antagonists, cell-based qHTS assay (AID 1963591; active = well fitted inhibition curve with a large enough effect in the signal ratio in the repeat runs, not every such curve was filed as active; the % refers to the signal ratio)
Outline: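 First, CRE-bla HEK293T cells settled 18 h at 37 C. Next, compound and 0.25 uM final NKH477 were applied for 3 h. Last, LiveBLAzer B/G substrate was loaded for 2 h at room temperature.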

[13] = target: Beta-2 adrenergic receptor (Homo sapiens) (UniProt P07550); test: Adrenergic beta2 receptor (ADRB2) small molecule antagonists, cell-based qHTS assay (AID 1963592); note: series mostly up to about 92 µM; nearly all actives have a fitted effect of over 50% in size
Sequence of Beta-2 adrenergic receptor (Homo sapiens) (P07550 whole entry, looked up): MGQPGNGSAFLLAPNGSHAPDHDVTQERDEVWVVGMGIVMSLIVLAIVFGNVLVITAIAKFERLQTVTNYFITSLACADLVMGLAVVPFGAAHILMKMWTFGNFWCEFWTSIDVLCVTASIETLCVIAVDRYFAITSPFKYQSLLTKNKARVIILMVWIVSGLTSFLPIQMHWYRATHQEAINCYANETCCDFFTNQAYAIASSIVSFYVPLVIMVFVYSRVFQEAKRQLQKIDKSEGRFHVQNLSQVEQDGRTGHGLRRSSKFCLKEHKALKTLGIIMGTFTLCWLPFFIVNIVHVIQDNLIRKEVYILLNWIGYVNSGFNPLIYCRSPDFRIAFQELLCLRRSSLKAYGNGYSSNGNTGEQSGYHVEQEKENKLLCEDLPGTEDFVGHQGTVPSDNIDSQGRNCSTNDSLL
Outline: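 Assay format: CHO-ADRB2 cells, 18-20hr seeding at 37C/5% CO2, then compound plus 1nM isoproterenol agonist mix for 0.5hr RT. Homogeneous time-resolved fluorescence cAMP detection after 1hr, expressed as 665/615 nm ratio.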

[14] = target: Beta-2 adrenergic receptor (Homo sapiens) (UniProt P07550); test: Adrenergic beta2 receptor (ADRB2) small molecule agonists, cell-based qHTS assay (AID 1963593); note: potency is the fitted concentration of half-maximal effect;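 for activation: CHO cells stably overexpressing human ADRB2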
Outline: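 CHO cells stably over-expressing ADRB2 were plated overnight at 37C, then dosed with compounds plus a stimulation mix containing 100uM IBMX and 25uM Ro-20-1724 for 0.5hr at room temperature. cAMP was measured by HTRF competition, 1hr.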

[15] = target: D(2) dopamine receptor (Homo sapiens) (UniProt P14416); test: Dopamine D2 receptor (DRD2) small molecule agonists, cell-based qHTS assay (AID 1963594); note: nearly all actives have a fitted effect of over 35% in size
Sequence of D(2) dopamine receptor (Homo sapiens) (P14416 whole entry, looked up): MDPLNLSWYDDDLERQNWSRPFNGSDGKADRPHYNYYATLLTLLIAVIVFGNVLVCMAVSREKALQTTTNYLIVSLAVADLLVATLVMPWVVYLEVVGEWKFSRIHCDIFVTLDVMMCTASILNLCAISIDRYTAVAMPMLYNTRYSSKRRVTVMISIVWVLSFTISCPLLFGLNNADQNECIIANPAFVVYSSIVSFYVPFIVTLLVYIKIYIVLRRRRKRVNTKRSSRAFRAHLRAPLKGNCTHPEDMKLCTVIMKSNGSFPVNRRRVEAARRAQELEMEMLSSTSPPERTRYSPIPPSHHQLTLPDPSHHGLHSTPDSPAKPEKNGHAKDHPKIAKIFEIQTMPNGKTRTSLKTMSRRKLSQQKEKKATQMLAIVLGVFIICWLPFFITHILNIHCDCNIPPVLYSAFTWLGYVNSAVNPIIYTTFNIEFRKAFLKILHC
Outline: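 cAMP accumulation in DRD2-HEK293 cells measured by HTRF after 1 h detection; compounds added 10 min before NKH477 (200nM […]) forskolin-analogue stimulation, 30 min at room temperature, with Ro20-1724 present at 0.1 mM final.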

[16] = target: D(2) dopamine receptor (Homo sapiens) (UniProt P14416); test: Dopamine D2 receptor (DRD2) small molecule antagonists, cell-based qHTS assay (AID 1963595; active = well fitted inhibition curve with a large enough effect in the signal ratio in the repeat runs, with a control signal flat; the % refers to the signal ratio; note: potency is the fitted concentration of half-maximal effect)
Outline: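 HEK293 cells stably expressing DRD2, preincubated with 0.1 mM Ro20-1724 and compounds 10 min, were stimulated with 200 nM NKH477 plus 12 nM quinpirole for 30 min at room temperature; cAMP measured by HTRF (665/620 nm).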

[17] = p53 small molecule agonists, cell-based qHTS assay with human liver microsomes: qHTS cell viability counter screen (AID 1963579); note: nearly all actives have a fitted effect of over 45% in size; note: potency is the fitted concentration of half-maximal effect
Outline: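 Metabolically activated exposure: compounds, human liver microsomes and NADPH (0.5 mg/mL final apiece) were added to p53RE-bla cells seeded 5 h earlier, left 16 h at 37 C, and then assessed for viability by CellTiter-Glo luminescence.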

[18] = p53 small molecule agonists, cell-based qHTS assay with rat liver microsomes: qHTS cell viability counter screen (AID 1963580); note: nearly all actives have a fitted effect of over 45% in size; note: potency is the fitted concentration of half-maximal effect
Outline: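 Cytotoxicity counter screen: intracellular ATP read by CellTiter-Glo luminescence in the p53 reporter wells. HCT-116 p53RE-bla cells were treated for 16 h at 37 C alongside rat liver microsomes and NADPH, each 0.5 mg/mL final.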

[19] = target: 5-hydroxytryptamine receptor 2A (Homo sapiens) (UniProt P28223); test: 5-hydroxytryptamine receptor 2A (HTR2A) small molecule antagonists, cell-based qHTS assay (AID 1963586); note: nearly all actives have a fitted effect of over 45% in size
Outline: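 CHO cells stably expressing human HTR2A were plated for 18 h at 37 C, then loaded with calcium dye for 1 h. Compounds were preincubated 5 min at room temperature before DOI (4 nM solution) was added. Kinetic fluorescence was read for 3 min.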

Measured: Potency

C=C[Si](OC(C)=O)(OC(C)=O)OC(C)=O
not listed: [17] | [18] | [19]
inactive: all other assays above

O=C1CCCCCCCCCCCCCCO1
not listed: [7] | [14]
inactive: all other assays above

O=C1C=CC(=O)N1
inactive: [2] | [3] | [4] | [5] | [19] | [8] | [9] | [10] | [15]
active: [1] 28 µM | [17] 21 µM | [18] 29.6 µM

CC(C)C1=CC2=CC[C@@H]3[C@](C)(CCC[C@@]3(C)C(=O)O)[C@H]2CC1
not listed: [7] | [11] | [12] | [14]
inactive: all other assays above

CCO/C=C1\N=C(c2ccccc2)OC1=O
not listed: [8] | [11] | [14] | [17] | [19]
inactive: all other assays above

Nc1ccn([C@H]2CS[C@@H](CO)O2)c(=O)n1
not listed: [7] | [8] | [9] | [10] | [17] | [19]
inactive: all other assays above

Cc1nc2sccn2c(=O)c1CCN1CCC(=C(c2ccc(F)cc2)c2ccc(F)cc2)CC1
active: [1] 26.6 µM | [9] 2.59 µM | [16] 26.6 µM
not listed: [7] | [11] | [12] | [14] | [17] | [19]
inactive: all other assays above

O=C(N[C@H](CO)[C@H](O)c1ccc([N+](=O)[O-])cc1)C(Cl)Cl
inactive: [1] | [2] | [3] | [4] | [5] | [18] | [6] | [12] | [13] | [16]

O=C(NO)c1ccccc1
inactive: [1] | [2] | [3] | [4] | [5] | [18] | [6] | [10] | [16]
active: [14] 20.7 µM
